# Compound activity deposited in PubChem BioAssay by several laboratories.
# Most compounds without a hit are left out; they make up all but 1.1% or so of the library.
# FXIIa mix inh = factor XIIa (human) inhibition, mixture screen; inhibition, % at 5 µM; 62,000 tested, 0.2% active; AID 684; purified FXIIa, fluorogenic substrate, pooled mixtures
# C1s inh = blocks human complement C1s protease activity. purified C1s, fluorogenic AMC substrate, pooled mixtures. mean inhibition % of two 10-compound mixtures (hits give high values), % at 5 µM (by protocol). 62,000 tested, 0.16% active. AID 538;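 active means inhibition above 20% in each of the two 10-compound mixture wells holding the compound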
# BAP1 block = human BAP1 deubiquitinase inhibition | recombinant BAP1, Ub-AMC hydrolysis fluorescence kinetic; hits give low values | calls only at 20 µM | 72,000 tested, 0.48% active | AID 436;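 active means activity remaining at or below 50% of control, provided the compound also passes the data quality filters; inactive means the rest, including low values that fail the filters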
# FXIa inh mix = blocks human factor XIa in pooled compound mixtures | 62,000 tested, 0.19% active | inhibition, % at 5 µM | purified FXIa, fluorogenic substrate | P03951 | AID 680;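 further: each value is inhibition by a whole ten-compound pool holding the compound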
# CatG inh = blocks human cathepsin G enzyme activity; inhibition, % at 5 µM (by protocol); P08311; 62,000 tested, 0.2% active; purified enzyme, AMC-tetrapeptide fluorescence, pooled mixtures;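 active means inhibition above 20% in each of the two mixture wells holding the compound; inactive means inhibition of 20% or less in either well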
# Ec RNAP inh = inhibitors of Escherichia coli RNA polymerase; 62,000 tested, 0.2% active; E. coli RNA polymerase, fluorescence transcription assay; AID 559; inhibition, %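 (tested at 10 µM)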; in the data active means inhibition above about 20%
# A number is an active result; 0 = inactive; - = no result given. Unless noted, no stated cut-off is given here; in the data, active means inhibition above about 20% (passing the limit was not always enough); inactive means the rest.
SMILES,FXIIa mix inh,C1s inh,BAP1 block,FXIa inh mix,CatG inh,Ec RNAP inh
CCn1c(C)nc2cc(C(=O)n3cc(C(=O)c4cc(F)ccc4O)cn3)ccc21,0,25.3,0,0,0,0
CCOC(=O)c1c(NC(=O)c2cccs2)sc2c1CC(C)(C)OC2,0,0,-,21.3,0,0
CCCn1c(SCC(=O)Nc2nc3c(s2)CCCC3)nc2c1c(=O)n(C)c(=O)n2C,0,0,0,0,0,55.3
Cc1cccc(NC(=O)c2ccccc2NC(=O)c2ccc([N+](=O)[O-])cc2)c1,-,-,0,-,-,-
COc1ccc(CCn2c(SCC(=O)Nc3cc(C)on3)nc3ccsc3c2=O)cc1OC,21.8,0,0,0,0,0
Cn1c(-n2c(CN3C(=O)c4ccccc4C3=O)nc3ccccc3c2=O)nc2ccccc21,-,-,0,-,-,-
CCc1cccc2c(C#N)cn(CC(=O)NCc3ccco3)c12,0,0,0,0,0,0
COc1ccccc1-c1cc(C(=O)Nc2cccnc2)no1,0,0,0,0,33.8,0
CC(C)(C)c1ccc(C(=O)Nc2c3c(nn2-c2ccccc2)CSC3)cc1,-,-,0,-,-,-
CC1CCN(S(=O)(=O)c2cccc(C(=O)NCc3cccs3)c2)CC1,0,23.5,0,0,0,0
CCOc1ccc(CCNC(=O)Cn2c(-c3nonc3N)nc3ccccc32)cc1OCC,0,0,0,0,0,0
Cc1c(NS(=O)(=O)c2ccccc2)cc(Cl)c(O)c1C,0,0,0,0,0,26.3
O=C1c2ccc(Oc3cccc([N+](=O)[O-])c3)cc2C(=O)N1c1cccc(Cl)c1,-,-,0,-,-,-
Cc1ccc(NC(=O)Cc2nn(C)c(=O)c3ccccc23)cc1F,20.4,0,0,0,20.6,0
CCn1c(SCC(=O)NCCOC)nc2sc(C)c(C)c2c1=O,0,0,0,0,0,0
O=C(NCc1cccs1)Nc1ccc2c(c1)OCO2,0,0,0,0,0,0
CCn1c(SCC(=O)c2c(N)n(C)c(=O)n(C)c2=O)nc2sc(C)c(C)c2c1=O,0,33.4,0,0,0,0
CCCCSc1nnc2c(n1)OC(c1ccc(OCC)cc1)Nc1ccccc1-2 (stereo not given),-,-,0,-,-,-
O=C1C(Cl)=C(N2CCCCC2)C(=O)N1c1ccccc1Cl,0,0,0,21.7,0,0
COc1cc(C2NC(=S)NC(C)=C2C(=O)Nc2ccccn2)ccc1OCc1ccccc1 (stereo not given),-,-,0,-,-,-
CN(C)CCNC(=O)c1cc2ccccc2oc1=O,21.3,0,0,0,0,0
CN(CC(=O)NC1CCCc2ccccc21)S(=O)(=O)c1ccc2c(c1)c(=O)n(C)c(=O)n2C (stereo not given),26.4,0,0,0,0,0
COc1ccc(-c2nc(SC)n(C(=O)c3ccco3)n2)cc1,0,62.7,0,23.8,20.0,0
Cc1occc1-c1nnc(SCC(=O)c2ccc(F)cc2)n1Cc1ccco1,0,0,0,0,0,0
COc1ccc(C(c2nnnn2Cc2ccc(F)cc2)N2CCN(c3ccccc3)CC2)cc1 (stereo not given),0,0,0,0,0,0
SMILES,FXIIa mix inh,C1s inh,BAP1 block,FXIa inh mix,CatG inh,Ec RNAP inh
O=C(CCCNS(=O)(=O)c1cccs1)N1CCN(c2cccc(Cl)c2)CC1,0,0,-,0,0,43.3
COc1ccccc1C1NC(=O)NC(C)=C1C(=O)OCC(C)C (stereo not given),-,-,0,-,-,-
CC(=O)N(c1ccc(N(C(C)=O)S(=O)(=O)c2cccs2)cc1)S(=O)(=O)c1cccs1,0,0,0,0,0,23.7
COc1ccc(C2=NO[C@@H]3C(=O)N(c4c(C)cccc4C)C(=O)[C@H]23)cc1OC,0,0,0,0,0,23.6
O=C(NCc1cn2ccsc2n1)c1cccc(C(F)(F)F)c1,0,0,0,0,0,21.7
O=CN(Cc1ccco1)C1(C(=O)NC2CCCCC2)CCCCC1,32.8,0,0,0,0,0
COc1cc(OC)cc(C(=O)Nc2ncc3c(n2)CC(C)CC3=O)c1 (stereo not given),0,22.4,0,0,0,0
O=C(CCCNS(=O)(=O)c1cccs1)N1CCN(c2ccc(F)cc2)CC1,0,0,-,0,0,0
COC(=O)c1cc(Br)c(=O)n(-c2ccc(C(C)=O)cc2)c1,21.3,0,0,0,0,-
CCCn1c(SCC(=O)Nc2nnc(CC)s2)nc2c1c(=O)n(C)c(=O)n2C,0,0,0,0,0,0
COc1ccc(NC(=O)c2cc(-c3ccccc3OC)on2)cc1,0,0,0,0,0,0
O=S(=O)(c1ccccc1)c1ccccc1/C=N\O,24.6,0,0,0,0,-
Cc1cc([N+](=O)[O-])ccc1NC(=O)c1ccc([N+](=O)[O-])cc1,-,-,0,-,-,-
Cc1ccccc1OCC(=O)NCc1ccncc1,-,-,0,-,-,-
